From PubChem BioAssay AID2275 (Broad Institute, 2010)
The campaign covered roughly 30,000 compounds. About 190 (0.63%) were called active. The list comes from a sample in which actives are over-represented; it also holds similar structures and randomly drawn compounds. Values without a mark were called inactive. Cut-off read from the data, not from the text of the source: active = viability loss activity score above about 50%; inconclusive = no clear call, values can overlap the other calls; inactive = below about 35%.

Assay: BJeLR cell viability loss, primary screen, luminescence, CellTiterGlo ATP (AID 2275);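 note: higher score means fewer live cells and less ATP luminescence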
Conditions: BJeLR fibroblasts viability, 48 h, hits give high values, HRASV12, hTERT and SV40 LT/ST transformed, concentration not given here

Row | SMILES | viability loss activity score
1 | CC(=O)NC(c1ccccc1)c1ccc2cccnc2c1O (centres undefined) | 76.4% (active)
2 | C[C@H]1CN([C@@H](C)CO)C(=O)c2cc(NC(=O)Cc3cn(C)c4ccccc34)ccc2O[C@H]1CN(C)Cc1ccc(Cl)c(Cl)c1 | -2.28%
3 | Cc1ccc(CN2CCSc3ccc(C(=O)Nc4ccc(F)cc4)cc32)cc1 | 0.172%
4 | CCCN(C(=O)CCc1nc(-c2ccccc2F)no1)c1ccccc1C | 14.3%
5 | CCOC(=O)C1C=C2C(=O)N3C=CC=CC3N=C2N(C(C)C)C1=NC(C)=O (centres undefined) | -1.61%
6 | C[C@H]1O[C@@H](O[C@H]2[C@@H](O)C[C@H](O[C@H]3[C@@H](O)C[C@H](O[C@H]4CC[C@]5(C)C6C[C@@H](O)[C@]7(C)[C@@H](C8=CC(=O)OC8)CC[C@]7(O)C6CC[C@@H]5C4)O[C@@H]3C)O[C@@H]2C)C[C@H](O)[C@@H]1O (some centres undefined) | 129% (active)
7 | CCN(CC)C(=O)Cn1cc(SCc2ccccc2)c2ccccc21 | -2.18%
8 | Cc1ccc(Cl)cc1N(C)C(=O)c1cc2c(-c3ccc(Cl)cc3)nn(C)c2s1 | -0.32%
9 | CC(=O)Nc1ccc(Nc2c3c4c(cccc4[nH]c2=O)C(=O)c2ccccc2-3)cc1 | 59.2% (active)
10 | C=CC1(C)C=C2CCC3C(C)(C)C(O[C@@H]4O[C@@H](CO)[C@H](O)[C@H]4O)CCC3(C)C2CC1O[C@@H]1O[C@H](C)[C@@H](OC)[C@H](O)[C@H]1O (some centres undefined) | -5.62%
11 | C/C=C(/C)C(=O)O[C@H]1CC(C)(C)C[C@H]2C3=CCC4[C@@]5(C)CC[C@H](O[C@@H]6O[C@H](C(=O)O)[C@@H](O[C@@H]7O[C@H](CO)[C@H](O)[C@H](O)[C@H]7O[C@@H]7O[C@H](CO)[C@@H](O)[C@H](O)[C@H]7O)[C@H](O)[C@H]6O[C@@H]6O[C@@H](C)[C@H](O)[C@@H](O)[C@H]6O)C(C)(C)C5CC[C@@]4(C)[C@]3(C)[C@@H](O)[C@@H](O)[C@@]12CO (some centres undefined) | 104% (active)
12 | O=C(Nc1cccnc1)c1cc2c(s1)-c1ccccc1CC2 | 2.6%
13 | CC1OC(OC2C(OC3C(O[C@H]4CC[C@@]5(C)C(CC[C@]6(C)C5CC=C5[C@@H]7CC(C)(C)C[C@@H](O)[C@]7(C)CC[C@]56C)C4(C)C)OC(C(=O)O)C(O)C3O)OC(CO)C(O)C2O)C(O)C(O)C1O (some centres undefined) | 2.12%
14 | Cc1cc(C(C)(C)C)cc(S(=O)(=O)Nc2ccc(C(=O)N3CCC(C)CC3)cc2)c1C | -6.82%
15 | CCCCN(C)S(=O)(=O)c1ccc2c(c1)oc(=O)n2C | -1.52%
16 | COc1ccc(-c2nn(-c3ccc(C)c(Cl)c3)c3c2cnc2ccc(F)cc23)cc1OC | -4.15%
17 | Cc1ccc(-n2cc(-c3ccccc3)c3c(NN4CCOCC4)ncnc32)cc1Cl | 0.765%
18 | Cc1ccc(NC2CCCCC2NS(=O)(=O)c2ccccc2)cc1 (centres undefined) | 8.06%
19 | CC(C)(C)C1=CC(=Nc2ccccc2N)C=C(C(C)(C)C)C1O (centres undefined) | -0.524%
20 | CCS(=O)(=O)C(=C(Nc1ccccc1)Nc1ccccc1)S(=O)(=O)CC | 21.6%
21 | Cc1ccc(S(=O)(=O)n2c(C)cc(C(=O)O)c2C)cc1 | -6.81%
22 | C[C@H](CO)N1C[C@H](C)[C@H](CN(C)S(=O)(=O)c2cccs2)Oc2c(NC(=O)Nc3ccc4c(c3)OCO4)cccc2C1=O | 1.64%

Row | SMILES | viability loss activity score
23 | CN1/C(=C/C(=S)C(C)(C)C)Sc2ccccc21 | 0.712%
24 | CCOC(=O)c1cc2c(C)n(-c3ccccc3)c(C)c2cc(C(=O)OCC)c1=O | -1.14%
25 | COc1cc(OC)c(N(C)C(=O)c2ccc3c(=O)n4c(nc3c2)CCCCC4)cc1Cl | 4.36%
26 | Cc1ccc2c(c1)N(CCC(=O)NC1CCC(C)CC1)C(=O)CO2 (centres undefined) | -1.39%
27 | Cc1ccc2nc(-c3ccc(NC(=O)C4CCC4)cc3)sc2c1 | -1.59%
28 | CCOC(=O)c1c(NC(=S)Nc2ccc(OC)cc2)sc2c1CC(C(C)C)OC2 (centres undefined) | 3.67%
29 | O=C(CCSc1nc(-c2ccco2)cc(C(F)(F)F)n1)N1CCCCC1 | -3.03%
30 | COc1ccc(C(=O)OC2=C(c3ccccc3)C(=O)c3ccccc3C2=O)cc1 | -6.2%
31 | C[C@@H]1CN([C@H](C)CO)C(=O)c2cccc(NS(=O)(=O)c3ccc(F)cc3)c2O[C@@H]1CN(C)C(=O)Nc1ccc(F)cc1 | 3.97%
32 | CCc1ccc(NC(=O)NC(C)(C)C)cc1 | -4.47%
33 | CCOc1ccc(NC(=O)Cn2c3c(c(-c4ccccc4)cc2=O)CCCC3)cc1 | 3.03%
34 | CCc1ccc(NC(=O)c2sc3[nH]c(=O)c(C(=O)O)cc3c2N)cc1 | -3.87%
35 | CN1c2ccccc2C(C)(C)C12Cc1cc(NS(=O)(=O)c3ccc(Cl)cc3)ccc1O2 (centres undefined) | 0.312%
36 | O=C(Nn1cnc2ccccc2c1=O)c1ccccc1 | 3.68%
37 | COc1cc(OC)cc(C2C(C#N)=C(N)OC(N)=C2C#N)c1 | 1.86%
38 | Cc1ccc(-n2nnnc2-c2cnn(-c3ccccc3)c2C)cc1 | -4%
39 | Cc1ccc(S(=O)(=O)Nc2ccc3c(c2)C(=O)N([C@H](C)CO)C[C@H](C)[C@H](CN(C)S(C)(=O)=O)O3)cc1 | 0.992%
40 | CC(=O)NN1C(=O)c2ccccc2NC1c1ccccc1 (centres undefined) | -1.21%
41 | COc1ccc(NC(=O)Nc2cccc3c2O[C@@H](CN(C)C(=O)NC(C)C)[C@H](C)CN([C@H](C)CO)C3=O)cc1 | -0.272%
42 | S=C(Nc1cccc(Cl)c1)N1CCCN(Cc2ccccc2Cl)C1 | -1.27%
43 | O=C(O)CSc1nnc(COc2ccc(Cl)cc2)n1-c1ccc(Br)cc1 | 0.406%
44 | Cc1cc(C)c2c(c1)CC(C)(C)c1[nH]c(-c3ccccc3)nc1-2 | -0.635%
